In publication PMC5540273 (PLoS ONE, 2017):

system: NEK3; conditions: concentration: 1 μM,replicates: in singlicate; n = 1
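Note: KINOMEscan kinase panel screen.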

SMILES | %Inh [%]
O=C(NCCNc1ccnc(NCc2ccc(F)cc2)n1)c1cc2ccccc2s1 [GSK1379944] | 11
Cl.Cl.NC[C@H](CC1CCCCC1)NC(=O)c1cc(Br)c(-c2ccnc3[nH]ccc23)s1 [GSK1581427] | 17
Cc1ccc2c(-c3ccncc3)c(-c3ccc(F)cc3)nn2c1.Cl [GW461484] | 0
CC(C)N1C(=O)Cc2cc(Nc3ncc(C(F)(F)F)c(NCc4cccc(S(C)(=O)=O)c4)n3)ccc21 | 37
CN(C)CC(O)COc1ccc(Nc2nccc(-c3cnn4nc(N5CCOCC5)ccc34)n2)cc1 (stereo not drawn) [GW767488] | 96.1
COc1ccc(C[C@@H](CN)NC(=O)c2cc(Br)c(-c3ccnc4[nH]ccc34)s2)cc1.Cl.Cl [GSK1389063] | 22
C[C@@H](Oc1cc(-c2cnn(C3CCNCC3)c2)cnc1N)c1c(Cl)ccc(F)c1Cl | 24
CCN(CC)CCCCNc1ncc2cc(-c3c(Cl)cccc3Cl)c(NC(=O)NC(C)(C)C)nc2n1 | 29
C[C@H]1Oc2cc(cnc2N)-c2c(nn(C)c2C#N)CN(C)C(=O)c2ccc(F)cc21 | 29
CCN(CC)CCOc1ccc(Nc2ncc3cc(-c4c(Cl)cccc4Cl)c(=O)n(C)c3n2)cc1 [SB-601273] | 26
Cl.Cl.NC[C@H](Cc1ccc(C(F)(F)F)cc1)NC(=O)c1cc(Br)c(-c2ccnc3[nH]ccc23)s1 [GSK1487252] | 23
C[C@@H]1CCN(C(=O)CC#N)C[C@@H]1N(C)c1ncnc2[nH]ccc12 | 23
Cc1n[nH]c2ccc(-c3cc(OC[C@@H](N)Cc4ccccc4)cnc3-c3ccoc3)cc12.O=C(O)C(F)(F)F.O=C(O)C(F)(F)F [GSK507358] | 0
CN(C)CCOc1ccc(-c2cc(-c3c[nH]nc3-c3ccccn3)ccn2)cc1 [GW835314] | 33
CCn1c(-c2nonc2N)nc2c(C#CC(C)(C)O)nc(OCCN)cc21.Cl.Cl [GSK902056] | 4
Nc1nc(Nc2ccccc2)cc(-c2ccc3c(N)n[nH]c3c2)n1 [GSK2225749] | 0
Cc1ccc(-n2nc(C(C)(C)C)cc2NC(=O)Nc2ccc(OCCN3CCOCC3)c3ccccc23)cc1 [GW839464] | 9
Cc1cc(C(=O)Nc2ccc(Oc3ccc4nc(NC(=O)C5CC5)cn4n3)cc2)nn1-c1ccccc1 | 0
O=C(NCCCN1CCOC1=O)c1cnc(NCc2cc(Cl)ccc2Cl)nc1NC1CCCC1 | 31
CC(C)Nc1cc(-c2ccc3c(N)n[nH]c3c2)nc(N)n1 [GSK2221681] | 1
CNC(=O)c1ccccc1Sc1ccc2c(/C=C/c3ccccn3)n[nH]c2c1 | 32
NC(=O)c1cc(-c2ccccc2)cc2c(C3CCNCC3)c[nH]c12 [GSK301362] | 7
Cl.Cl.Nc1nc(-c2ccc3c(N)n[nH]c3c2)cc(N2CCCC(NC(=O)c3ccccc3)C2)n1 (stereo not drawn) [GSK2286775] | 23
Cl.Oc1cc(-c2nc(-c3ccccc3)[nH]c2-c2ccncc2)ccc1Cl [SB-386023] | 0
Cc1cc2cn[nH]c2cc1-c1cccc2c(N)c(C(N)=O)nnc12 | 33
Cc1occc1-c1nc(N)c(OC[C@@H](N)Cc2c[nH]c3ccccc23)cc1-c1cc2c(C)n[nH]c2cn1 [GSK1660450] | 0
C=CC(=O)Nc1cc2c(Nc3ccc(F)c(Cl)c3)ncnc2cc1OCCCN1CCOCC1 [GW781483] | 18

system: NEK4; conditions: concentration: 1 μM,replicates: in singlicate; n = 1

SMILES | %Inh [%]
O=C(NCCNc1ccnc(NCc2ccc(F)cc2)n1)c1cc2ccccc2s1 [GSK1379944] | 19
Cl.Cl.NC[C@H](CC1CCCCC1)NC(=O)c1cc(Br)c(-c2ccnc3[nH]ccc23)s1 [GSK1581427] | 23
Cc1ccc2c(-c3ccncc3)c(-c3ccc(F)cc3)nn2c1.Cl [GW461484] | 11
CC(C)N1C(=O)Cc2cc(Nc3ncc(C(F)(F)F)c(NCc4cccc(S(C)(=O)=O)c4)n3)ccc21 | 0
CN(C)CC(O)COc1ccc(Nc2nccc(-c3cnn4nc(N5CCOCC5)ccc34)n2)cc1 (stereo not drawn) [GW767488] | 37
COc1ccc(C[C@@H](CN)NC(=O)c2cc(Br)c(-c3ccnc4[nH]ccc34)s2)cc1.Cl.Cl [GSK1389063] | 1
C[C@@H](Oc1cc(-c2cnn(C3CCNCC3)c2)cnc1N)c1c(Cl)ccc(F)c1Cl | 20
CCN(CC)CCCCNc1ncc2cc(-c3c(Cl)cccc3Cl)c(NC(=O)NC(C)(C)C)nc2n1 | 0
C[C@H]1Oc2cc(cnc2N)-c2c(nn(C)c2C#N)CN(C)C(=O)c2ccc(F)cc21 | 0
CCN(CC)CCOc1ccc(Nc2ncc3cc(-c4c(Cl)cccc4Cl)c(=O)n(C)c3n2)cc1 [SB-601273] | 0
Cl.Cl.NC[C@H](Cc1ccc(C(F)(F)F)cc1)NC(=O)c1cc(Br)c(-c2ccnc3[nH]ccc23)s1 [GSK1487252] | 4
C[C@@H]1CCN(C(=O)CC#N)C[C@@H]1N(C)c1ncnc2[nH]ccc12 | 0
Cc1n[nH]c2ccc(-c3cc(OC[C@@H](N)Cc4ccccc4)cnc3-c3ccoc3)cc12.O=C(O)C(F)(F)F.O=C(O)C(F)(F)F [GSK507358] | 0
CN(C)CCOc1ccc(-c2cc(-c3c[nH]nc3-c3ccccn3)ccn2)cc1 [GW835314] | 0
CCn1c(-c2nonc2N)nc2c(C#CC(C)(C)O)nc(OCCN)cc21.Cl.Cl [GSK902056] | 20
Nc1nc(Nc2ccccc2)cc(-c2ccc3c(N)n[nH]c3c2)n1 [GSK2225749] | 5
Cc1ccc(-n2nc(C(C)(C)C)cc2NC(=O)Nc2ccc(OCCN3CCOCC3)c3ccccc23)cc1 [GW839464] | 0
Cc1cc(C(=O)Nc2ccc(Oc3ccc4nc(NC(=O)C5CC5)cn4n3)cc2)nn1-c1ccccc1 | 0
O=C(NCCCN1CCOC1=O)c1cnc(NCc2cc(Cl)ccc2Cl)nc1NC1CCCC1 | 0
CC(C)Nc1cc(-c2ccc3c(N)n[nH]c3c2)nc(N)n1 [GSK2221681] | 7
CNC(=O)c1ccccc1Sc1ccc2c(/C=C/c3ccccn3)n[nH]c2c1 | 0
NC(=O)c1cc(-c2ccccc2)cc2c(C3CCNCC3)c[nH]c12 [GSK301362] | 4
Cl.Cl.Nc1nc(-c2ccc3c(N)n[nH]c3c2)cc(N2CCCC(NC(=O)c3ccccc3)C2)n1 (stereo not drawn) [GSK2286775] | 7
Cl.Oc1cc(-c2nc(-c3ccccc3)[nH]c2-c2ccncc2)ccc1Cl [SB-386023] | 10
Cc1cc2cn[nH]c2cc1-c1cccc2c(N)c(C(N)=O)nnc12 | 18
Cc1occc1-c1nc(N)c(OC[C@@H](N)Cc2c[nH]c3ccccc23)cc1-c1cc2c(C)n[nH]c2cn1 [GSK1660450] | 0
C=CC(=O)Nc1cc2c(Nc3ccc(F)c(Cl)c3)ncnc2cc1OCCCN1CCOCC1 [GW781483] | 0
